Assay results as given in PubChem BioAssay AID1159580 (chemical genetic matrix, 2015).
Out of some 5,500 compounds screened, about 2,000 (36%) were called active. Not shown: some 18% with an inconclusive outcome. Cut-off read from the data, not from the text of the source: active = normalized growth mostly below about 0.91 (no sharp cut-off); inconclusive = no clear call, values can overlap the other calls; inactive = mostly above about 0.92. Some of the results follow.

Assay: chemical genetic growth profiling, strain panel (AID 1159580);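 note: tested at 20 µM; growth read once vehicle control cultures reached saturation at 30 °C; 1 = growth at the plate median or of vehicle wells; lower values mean less growth of the strain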
Conditions: growth OD

Measured: normalized growth

COc1ccc2c(c1)OC[C@@H](Cc1ccc(OC)c(OC)c1)[C@@H]2O
active: S. cerevisiae deletion strains, locus YKR001C, strain vps1, active compounds read low 0.892 | S. cerevisiae deletion strains, locus YLR262C, strain YPT6 (second series), active compounds read low 0.831
inactive: S. cerevisiae deletion strains, locus YJR075W, strain HOC1, active compounds read low 0.951 | S. cerevisiae deletion strains, locus YKL009W, strain mrt4, active compounds read low 0.985 | S. cerevisiae deletion strains, locus YKL068W, active compounds read low 0.988 | S. cerevisiae deletion strains, locus YKL085W, strain MDH1 (second series), active compounds read low 0.956 | S. cerevisiae deletion strains, locus YKL085W, strain MDH1, active compounds read low 0.956 | S. cerevisiae deletion strains, locus YKL160W, strain elf1, active compounds read low 1 | S. cerevisiae deletion strains, locus YKL190W, strain CNB1, active compounds read low 1 | S. cerevisiae deletion strains, locus YKR026C, strain gcn3, active compounds read low 0.992 | S. cerevisiae deletion strains, locus YKR091W, strain srl3, active compounds read low 0.988 | S. cerevisiae deletion strains, locus YLL001W, strain dnm1, active compounds read low 0.99 | S. cerevisiae deletion strains, locus YLL026W, active compounds read low 0.995 | S. cerevisiae deletion strains, locus YLL041C, strain sdh2, active compounds read low 0.989 | S. cerevisiae deletion strains, locus YLR027C, strain aat2, active compounds read low 0.989 | S. cerevisiae deletion strains, locus YLR039C, strain RIC1, active compounds read low 0.749 | S. cerevisiae deletion strains, locus YLR058C, strain SHM2, active compounds read low 0.997 | S. cerevisiae deletion strains, locus YLR102C, strain apc9, active compounds read low 0.987 | S. cerevisiae deletion strains, locus YLR113W, strain HOG1, active compounds read low 0.875 | S. cerevisiae deletion strains, locus YLR221C, strain rsa3, active compounds read low 1.01 | S. cerevisiae deletion strains, locus YLR258W, strain gsy2, active compounds read low 0.979 | S. cerevisiae deletion strains, locus YLR262C, strain YPT6, active compounds read low 0.805 | S. cerevisiae deletion strains, locus YLR268W, strain sec22, active compounds read low 0.999 | S. cerevisiae deletion strains, locus YLR320W, strain mms22, active compounds read low 0.971 | S. cerevisiae deletion strains, locus YLR330W, strain CHS5, active compounds read low 0.993 | S. cerevisiae deletion strains, locus YLR342W, strain FKS1 (second series), active compounds read low 0.958 | S. cerevisiae deletion strains, locus YLR342W, strain FKS1, active compounds read low 0.973 | S. cerevisiae deletion strains, locus YLR357W, strain rsc2, active compounds read low 0.998 | S. cerevisiae deletion strains, locus YLR370C, strain arc18, active compounds read low 1 | S. cerevisiae deletion strains, locus YLR371W, strain rom2, active compounds read low 0.985 | S. cerevisiae deletion strains, locus YLR384C, strain iki3, active compounds read low 0.982 | S. cerevisiae deletion strains, locus YLR418C, strain cdc73, active compounds read low 1.01 | S. cerevisiae deletion strains, locus YML016C, strain PPZ1, active compounds read low 1 | S. cerevisiae deletion strains, locus YML032C, strain rad52, active compounds read low 0.981 | S. cerevisiae deletion strains, locus YML120C, strain ndi1, active compounds read low 0.986 | S. cerevisiae deletion strains, locus YML124C, strain tub3, active compounds read low 0.988 | S. cerevisiae deletion strains, locus YMR058W, strain fet3, active compounds read low 1.01 | S. cerevisiae deletion strains, locus YMR078C, strain ctf18, active compounds read low 0.986 | S. cerevisiae deletion strains, locus YMR125W, strain sto1, active compounds read low 1.01 | S. cerevisiae deletion strains, locus YMR129W, active compounds read low 0.985 | S. cerevisiae deletion strains, locus YMR205C, strain PFK2, active compounds read low 0.955 | S. cerevisiae deletion strains, locus YMR223W, strain ubp8, active compounds read low 0.987 | S. cerevisiae deletion strains, locus YMR231W, strain pep5, active compounds read low 0.987 | S. cerevisiae deletion strains, locus YMR263W, strain SAP30, active compounds read low 1.01 | S. cerevisiae deletion strains, locus YMR307W, strain GAS1, active compounds read low 0.945 | S. cerevisiae deletion strains, locus YNL067W, strain RPL9B, active compounds read low 1.01 | S. cerevisiae deletion strains, locus YNL071W, strain lat1, active compounds read low 0.994 | S. cerevisiae deletion strains, locus YNL128W, strain TEP1, active compounds read low 1.01 | S. cerevisiae deletion strains, locus YNL153C, strain GIM3, active compounds read low 1.01 | S. cerevisiae deletion strains, locus YNL183C, strain NPR1, active compounds read low 0.933 | S. cerevisiae deletion strains, locus YNL209W, strain ssb2, active compounds read low 1.01 | S. cerevisiae deletion strains, locus YNL233W, strain BNI4, active compounds read low 0.978 | S. cerevisiae deletion strains, locus YNL248C, strain rpa49, active compounds read low 1.01 | S. cerevisiae deletion strains, locus YNL250W, strain rad50, active compounds read low 1 | S. cerevisiae deletion strains, locus YNL271C, strain bni1, active compounds read low 0.992 | S. cerevisiae deletion strains, locus YNL298W, strain CLA4, active compounds read low 0.992 | S. cerevisiae deletion strains, locus YNL307C, strain MCK1, active compounds read low 0.953 | S. cerevisiae deletion strains, locus YNL322C, strain KRE1 (second series), active compounds read low 0.967 | S. cerevisiae deletion strains, locus YNL322C, strain KRE1, active compounds read low 0.999 | S. cerevisiae deletion strains, locus YNR049C, strain mso1, active compounds read low 0.99 | S. cerevisiae deletion strains, locus YNR052C, strain pop2, active compounds read low 0.977 | S. cerevisiae deletion strains, locus YOL006C, strain TOP1, active compounds read low 0.993 | S. cerevisiae deletion strains, locus YOL147C, strain pex11, active compounds read low 0.985 | S. cerevisiae deletion strains, locus YOR001W, strain rrp6, active compounds read low 1.01 | S. cerevisiae deletion strains, locus YOR061W, strain CKA2, active compounds read low 1 | S. cerevisiae deletion strains, locus YOR069W, strain VPS5, active compounds read low 0.992 | S. cerevisiae deletion strains, locus YOR070C, strain gyp1, active compounds read low 0.998 | S. cerevisiae deletion strains, locus YOR080W, strain dia2, active compounds read low 0.974 | S. cerevisiae deletion strains, locus YOR083W, strain WHI5, active compounds read low 0.987 | S. cerevisiae deletion strains, locus YOR106W, strain vam3, active compounds read low 1.02 | S. cerevisiae deletion strains, locus YOR136W, strain idh2, active compounds read low 0.991 | S. cerevisiae deletion strains, locus YOR144C, strain elg1, active compounds read low 0.987 | S. cerevisiae deletion strains, locus YOR184W, strain ser1, active compounds read low 0.952 | S. cerevisiae deletion strains, locus YOR231W, strain MKK1, active compounds read low 0.976 | S. cerevisiae deletion strains, locus YOR265W, strain rbl2, active compounds read low 1.01 | S. cerevisiae deletion strains, locus YOR270C, strain vph1, active compounds read low 1.01 | S. cerevisiae deletion strains, locus YOR290C, strain snf2, active compounds read low 1 | S. cerevisiae deletion strains, locus YOR316C, strain cot1, active compounds read low 0.99 | S. cerevisiae deletion strains, locus YPL051W, strain arl3, active compounds read low 0.982 | S. cerevisiae deletion strains, locus YPL055C, strain LGE1, active compounds read low 0.996 | S. cerevisiae deletion strains, locus YPL078C, strain atp4, active compounds read low 1.01 | S. cerevisiae deletion strains, locus YPL106C, strain sse1, active compounds read low 0.99 | S. cerevisiae deletion strains, locus YPL240C, strain hsp82, active compounds read low 0.995 | S. cerevisiae deletion strains, locus YPL241C, strain CIN2, active compounds read low 0.998 | S. cerevisiae deletion strains, locus YPL256C, strain CLN2, active compounds read low 0.983 | S. cerevisiae deletion strains, locus YPR119W, strain clb2, active compounds read low 0.983 | S. cerevisiae deletion strains, locus YPR141C, strain kar3, active compounds read low 0.995 | S. cerevisiae deletion strains, locus YPR163C, strain tif3, active compounds read low 0.995 | S. cerevisiae deletion strains, locus YPR167C, strain met16, active compounds read low 0.985 | S. cerevisiae deletion strains, strain wtn01, active compounds read low 0.982 | S. cerevisiae strains, strain wild type, active compounds read low 1.01
